Several values for one entry are separate records, joined by “and”; a condition that tells them apart may be missing. Equal values may be shown once. About 1,500 (0.58%) of roughly 260,000 compounds were called active. Another 5% or so got no clear call; they are omitted.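 The calls were made as follows: active = inhibition above a set limit at one or more doses, reproduced on every date tested; inconclusive = results disagree between test dates, or hit never tested in dose response; inactive = the rest.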 A selection follows. Results with a measured potency or affinity are listed apart.
Each compound was assayed against Virion infectivity factor (Human immunodeficiency virus type 1 group M subtype B (isolate BH10)) + Virion infectivity factor (Human immunodeficiency virus type 1 group M subtype B (isolate BRU/LAI)) + Virion infectivity factor (Human immunodeficiency virus type 1 group M subtype B (isolate PCV12)) + Virion infectivity factor (Human immunodeficiency virus type 1 group M subtype B (isolate HXB2)) + DNA dC->dU-editing enzyme APOBEC-3G (Homo sapiens) (UniProt P69720+P69721+P69722+P69723+Q9HC16) (assay: inhibitors of Vif binding to APOBEC3G peptide, primary screen, biochemical, TR-FRET, GST-Vif 1-94, biotin-A3G peptide, dose response retest (AID 1117319;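 also: Vif residues 1-94 fused to GST binding biotinylated APOBEC3G peptide 110-148; 0% = full assay without inhibitor and 100% = GST in place of GST-Vif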)). Details: stronger effect = higher value.

inhibition, inactive:
COc1cccc(CNS(=O)(=O)c2ccc3c(c2)CCN3C(=O)C2CC2)c1 5.57%, CCCC(NC(=O)CCc1c(C)c2cc3c(-c4ccccc4)coc3cc2oc1=O)C(=O)O (configuration not stated) -3.65%, O=c1cc(O)n(-c2ccccc2)c(=S)[nH]1 30.2%, O=c1cc(O)n(-c2ccc(Cl)cc2)c(=S)[nH]1 -0.58%, CC(C)[C@H](NC(=O)c1c(F)cccc1F)C(=O)OCC(=O)NC(=O)NC1CCCC1 -7.96%, Cc1ccccc1S(=O)(=O)c1c(C)cc(C)n(C)c1=O 6.26%, Cc1cccc(C(=O)NNS(=O)(=O)c2ccc(F)cc2)c1 -1.42%, O=C(N/N=C/c1cccc([N+](=O)[O-])c1)c1cccc2cc[nH]c12 -4.35%, CC1=C(C(N)=O)C(c2cccs2)n2nc(-c3cccc(C)c3)nc2N1 (configuration not stated) 10.3%, CC1=C(C(=O)Nc2ccccc2F)C(c2ccsc2)C2=C(CC(C)(C)CC2=O)N1 (configuration not stated) 0.63%, COC(=O)C1=C(C)NC2=C(C(=O)CC(c3cccs3)C2)C1c1ccsc1 (configuration not stated) 3.51%, CCCCN(C(=O)c1cc(-c2ccco2)nc2ccccc12)c1c(N)n(CCCC)c(=O)[nH]c1=O 22.2%, CCNC(=O)COC(=O)c1cc(-c2ccc(OC)cc2)nc2ccccc12 17.1%, CCCn1c(N)c(N(CCOC)C(=O)c2cc(-c3ccco3)nc3ccccc23)c(=O)[nH]c1=O 22.8%, O=C(COC(=O)c1cc(-c2ccco2)nc2ccccc12)NCc1ccccc1 27.6%, Cc1ccc(-c2cc(C(=O)OCC(=O)N(C)C3CCS(=O)(=O)C3)c3ccccc3n2)c(C)c1 (configuration not stated) 5.39%, Cc1cccc(C)c1NC(=O)COC(=O)c1cccnc1 0.67%, CN(C(=O)COC(=O)c1cc(-c2ccc(Cl)s2)nc2ccccc12)C1CCS(=O)(=O)C1 (configuration not stated) -9.51%, O=C(COC(=O)c1cc(-c2cccnc2)nc2ccccc12)Nc1ccc(F)cc1F -4.09%, COc1ccc(-c2nnc(SCC(N)=O)n2N)cc1 -2.53%, O=[N+]([O-])c1ccc(/C=N/N2CCN(c3ccncc3S(=O)(=O)N3CCCCC3)CC2)cc1 -3.38%, O=C(c1cccc2ccccc12)C1CCCN(C(=O)C2CCOCC2)C1 (configuration not stated) 3.16%, CCn1c(SCC(=O)Nc2sc3c(c2C#N)CCCC3)nnc1-c1ccco1 3.19%, COc1cccc(NC(=S)NCCc2ccccn2)c1 -0.67%, Cc1ccc(N2CC(C(=O)OCC(=O)c3c(N)n(CC(C)C)c(=O)n(C)c3=O)CC2=O)cc1 (configuration not stated) -1.07%, COC(=O)CSc1cc(C)nc(NC(C)=O)n1 3.6%, CC(C(=O)OCC(=O)Nc1ccc2c(c1)OCO2)N1C(=O)c2ccccc2C1=O (configuration not stated) 5.56%, CCN(CC)S(=O)(=O)c1cccc(C(=O)N[C@H](C(=O)OCC(N)=O)C(C)C)c1 19%, CC(C)c1ccc(C(=O)OCC(=O)c2c(N)n(C)c(=O)n(C)c2=O)cc1 2%, Clc1c(-c2ccccc2)nnn1-c1ccccc1 -12%, Cc1cc(C(=O)N2CCN(c3cccc(Cl)c3)CC2)c(C)o1 -5.08%, Cc1cc(C(=O)OCC(=O)NCc2ccc3c(c2)OCO3)c2ccccc2n1 -5.38%, O=C(OCC(=O)N1CCN(C(=O)c2ccco2)CC1)c1cc(-c2ccccc2)nc2ccccc12 -3.01%, O=C(COC(=O)c1ccco1)NCc1ccc2c(c1)OCO2 18.2%, CCOC(=O)C1CCCN(C(=O)c2cc(-c3ccc(C)cc3)nc3ccccc23)C1 (configuration not stated) 10.1%, O=C(OCC(=O)N1CCN(C(=O)c2ccco2)CC1)c1cc(-c2ccc(F)cc2)nc2ccccc12 -2.07% and -4.96%, CCOC(=O)C1CCCN(C(=O)c2cc(-c3ccccc3)nc3ccccc23)C1 (configuration not stated) -11.1%, O=C(Nc1ccc2oc(-c3cccnc3)nc2c1)c1cc2ccccc2o1 20.3%, COc1ccc(-n2nnc3c(=O)n(Cc4cc(C)ccc4C)cnc32)cc1 -0.91%, CCN(CC)CCNC(=O)c1cc([N+](=O)[O-])c(N(C)C)cc1OC 12.4%, COc1ccccc1NC(=S)NCCSc1ccc(C)cc1 9.9%, O=C1/C(=C/c2cccc(Br)c2)SC(=S)N1CCC(=O)N(CCO)c1ccccc1 -10.6%, Cc1ccc(S(=O)(=O)N2CCCCC2)cc1C(=O)NCCCN1CCOCC1 1.73%, Cc1cc(C)c(S(=O)(=O)NCC2CCC(C(=O)NCCCN3CCOCC3)CC2)c(C)c1 (configuration not stated) 3.66%, COc1ccc(S(=O)(=O)NCC2CCC(C(=O)N3CCC4(CC3)OCCO4)CC2)cc1 (configuration not stated) 0.18% and -4.29%, Cc1ccc(-n2nc3c(c2NC(=O)c2ccccc2Br)CS(=O)C3)cc1 (configuration not stated) 0.72%, O=c1[nH][nH]c(C(F)(F)F)c1/C=N/N1CCOCC1 -7.03%, C/C(=N\Nc1ccc(Cl)c(C(=O)O)c1)c1cccs1 -4.46%, C/C(=N\Nc1ccc(Cl)c(C(=O)O)c1)c1ccccn1 -6.06%, CCOc1cc(/C=C2\C(=O)N(Cc3ccco3)C(C)=C2C(=O)OC)ccc1O 24.1%, COC(=O)C1=C(C)NC(=O)/C1=C\c1ccc2c(c1)OCO2 16%, CCN1C(=O)/C(=C\c2cccs2)C(C(=O)OC)=C1C 2.01%, COC(=O)C1=C(C)NC(=O)/C1=C\c1cc(C)n(-c2c(C)cccc2C)c1C 22.2%, COC(=O)C1=C(C)NC(=O)/C1=C\N(C)C 5.9%, COC(=O)C1=C(C)N(Cc2ccco2)C(=O)/C1=C\c1ccc([N+](=O)[O-])cc1 -12.1%, COC(=O)C1=C(C)N(C)C(=O)/C1=C\c1ccco1 9.7%, COC(=O)C1=C(O)/C(=C\c2cc(C)n(-c3ccccc3F)c2C)N=C1C 25.1%, CC(Sc1ncccn1)C(=O)Nc1ccc2c(c1)OCCO2 (configuration not stated) -5.22%, Nc1cc(S(=O)(=O)Nc2ccc(Cl)cc2)ccc1N1CCOCC1 0.79%, COc1ccccc1Nc1nnc(SCC(=O)NC2CCCC2)s1 -10.8%, O=C(CCCOc1ccccc1)N1CCN(C(=O)c2ccco2)CC1 -5.18%, Cc1ccc(-c2nnc(-c3ccncc3)n2-c2ccc(C)cc2)cc1 -0.95%, C=CCN1C(=O)/C(=C\c2cccs2)C(C(=O)OC)=C1C 0.55%, COC(=O)C1=C(C)N(CC(C)C)C(=O)/C1=C\c1cccs1 2.91%, O=C(Nc1ccccc1)c1ccc(Cn2cc(C(F)(F)F)ccc2=O)cc1 -1.59%, O=S(=O)(NCc1ccccn1)c1ccc2c(c1)OCCO2 -0.75%, CCOc1ccc(C(=O)NCC(=O)NCC(c2ccco2)N2CCCCC2)cc1 (configuration not stated) -8.81%, CC[n+]1c(/C=C2\C=C(C)CC(C)(C)C2)sc2ccccc21 25.8%, CC[n+]1c(/C=C2\C=C(C)CC(C)C2)sc2ccccc21 (configuration not stated) 26%, CCCCOc1ccc(/C=c2\sc3ncnn3c2=O)cc1 6.23%, CCSc1nc2c(sc3nc(C)cc(C)c32)c(=O)[nH]1 -3.63%, CCOCCCNC(=O)C(NC(=O)C1CCC(=O)N1)c1ccc(C)cc1 (configuration not stated) 8.49%, C#CC(C)OC(=O)Nc1cnccc1C(F)(F)F (configuration not stated) 31.2%, O=C1CC(Nc2ccc(N3CCOCC3)cc2)C(=O)N1c1ccccc1 (configuration not stated) 16.9%, COc1cccc(N2C(=O)CC(Nc3ccc(N4CCOCC4)cc3)C2=O)c1 (configuration not stated) 27.7%, O=C1CC(Nc2ccccc2)C(=O)N1c1ccc(N2CCOCC2)cc1 (configuration not stated) 29%, Cc1ccc(NC2CC(=O)N(c3ccc(N4CCCCC4)cc3)C2=O)cc1 (configuration not stated) 25.5%, CC(C)CC(=O)Nc1ccc(N2CCOCC2)cc1 -0.35%, COc1ccc(NC2CC(=O)N(C(C)C)C2=O)cc1 (configuration not stated) 1.77%, Cc1ccc(CN2C(=O)CC(Nc3ccc(N4CCOCC4)cc3)C2=O)cc1 (configuration not stated) 4.98%, O=C(CN1C(=O)C(=O)N(C2CCCC2)C1=O)Nc1ccc(N2CCOCC2)cc1 -7.86%, COc1cccc(CC(NC(C)=O)C(=O)NC2CCN(S(=O)(=O)c3ccc(F)cc3)CC2)c1OC (configuration not stated) -17.6%, CCCCn1c(N)c(N(CCOC)C(=O)CCCc2nc3ccccc3c(=O)[nH]2)c(=O)[nH]c1=O -0.43%, COc1ccc(CC(=O)NCCS(=O)(=O)N2CCN(c3ccccc3OC)CC2)cc1 -3.77%, CCOc1ccc(CCNC(=O)COC(=O)Cc2c[nH]c3ccccc23)cc1OCC 2.44%, CCOCCCNCc1cccc(OC)c1 -0.48%, CN1CCN(S(=O)(=O)c2ccc(Oc3ccc(Br)cc3F)nc2)CC1 -0.65%, COc1cccc(CC(=O)OCC(=O)c2cc(OC)ccc2OC)c1 18.9%, Cc1cc(C)cc(N2CN=c3s/c(=C\c4ccco4)c(=O)n3C2)c1 3.97%, CCCC(=O)Nc1ccccc1NC(=O)CCC 16.5%, O=C1C(Cl)=C(NC(=O)c2ccccc2)C(=O)C(Cl)=C1NC(=O)c1ccccc1 20.2%, CCC(=O)Nc1c(C)cc(C)cc1Cl 1.1%, CC(=O)Nc1ccc(NC2=C(Cl)C(=O)c3ccccc3C2=O)cc1 11.5%, CCNC1=C(Cl)C(=O)c2ccccc2C1=O 2.59%, O=C(Nc1ccc2cn[nH]c2c1)c1c(Cl)cccc1Cl 2.79%, O=C1C(Cl)=C(Nc2ccccc2)C(=O)c2ccccc21 -1.3%, CN(C)c1ccc(NC2=C(Cl)C(=O)c3ccccc3C2=O)cc1 20.1%

From PubChem BioAssay AID1117319 (Southern Research Institute, 2015)
